PubChem BioAssay (Tox21)
“And” between values parts separate entries of the source, which are not always exact repeats. Equal values may be shown once. Inconclusive results are not listed. Where a call stands in place of a potency, no number is given. Some structures have more than one record in an assay (separate samples or runs), and their calls can disagree. The source made the active and inactive calls. Calls come from the whole dose curve; as a rule, active = well fitted curve in the direction sought with a large enough effect in the repeat runs; inconclusive = weak or mixed curves; inactive = no such curve, though single readings can be large; an effect the other way counts as inactive or inconclusive. Starred links: 1 amine or outer side, 2 acyl side, 3 side chain; linkers in the order of their positions; H or OH if unused. Positions of bridges follow the written chain, without caps; N, C: chain ends. Non-standard residues stand in square brackets, D forms with d. Residues, ends and D or L forms follow the SMILES beside them. Chains are numbered I, II in the order given. Actinocin(9to1) = Cc1c2oc3c(C)ccc(C(=O)[*:1])c3nc-2c(C(=O)[*:2])c(N)c1=O; NMeV = CN[C@H](C(=O)O)C(C)C; Sar = CNCC(=O)O

Tests used:
[1] = A CellTox Green Cytotoxicity Assay to monitor cytotoxicity in HepG2 cells - 0 hour (AID 1224882); note: nearly all actives have a fitted effect of over 35% in size
Procedure, shortened: (§1)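 Using 1536-well format, dye-containing HepG2 suspension was seeded, allowed 5 h at 37 C/5% CO2, dosed by pintool with compounds, positive and negative controls, and imaged for fluorescence across 40 h.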

[2] = A CellTox Green Cytotoxicity Assay to monitor cytotoxicity in HEK293 cells - 8 hour (AID 1224884); note: nearly all actives have a fitted effect of over 35% in size; note: potency is the fitted concentration of half-maximal effect
Procedure, shortened: (§2)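 Fluorescence intensity, read at 0, 8, 16, 24, 32 and 40 h of compound treatment, reflected dye binding to DNA of dead HEK293 cells; compounds (23 nL, DMSO) were added 5 h after plating cells with reagent.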

[3] = qHTS RealTime-Glo MT Cell Viability Assay in HepG2 cells - 16 hour (AID 1224885); note: nearly all actives have a fitted effect of over 50% in size; note: potency is the fitted concentration of half-maximal effect
Procedure, shortened: (§3)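 Compound treatment began 5 h after plating HepG2 cells (600/well) with NanoLuc luciferase and prosubstrate. Plates stayed at 37 C for 40 h; luminescence was captured at six time points, 0 h through 40 h.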

[4] = qHTS RealTime-Glo MT Cell Viability Assay in HEK293 cells - 8 hour (AID 1224887); note: nearly all actives have a fitted effect of over 50% in size; note: potency is the fitted concentration of half-maximal effect; for activity change, negative = cytotoxicity: top concentration of the series differs between compounds
Procedure, shortened: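 Viable HEK293 cells reduce a cell-permeant prosubstrate; the product diffuses out and is consumed by NanoLuc in the medium to give light. Compounds went in after a 5 h incubation and plates were read over the treatment course.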

[5] = A CellTox Green Cytotoxicity Assay to monitor cytotoxicity in HEK293 cells - 16 hour (AID 1224888); note: nearly all actives have a fitted effect of over 35% in size
Procedure, shortened: as §2

[6] = qHTS RealTime-Glo MT Cell Viability Assay in HepG2 cells - 0 hour (AID 1224889); note: nearly all actives have a fitted effect of over 50% in size
Procedure, shortened: as §3

[7] = A CellTox Green Cytotoxicity Assay to monitor cytotoxicity in HepG2 cells - 8 hour (AID 1224890); note: nearly all actives have a fitted effect of over 45% in size; note: potency is the fitted concentration of half-maximal effect
Procedure, shortened: as §1

[8] = qHTS assay to identify small molecule antagonists of the estrogen receptor alpha (ER-alpha) signaling pathway using the BG1 cell line in the presence of 0.1 nM 17-beta-estradiol - cell viability counter screen (AID 1259241); note: nearly all actives have a fitted effect of over 40% in size
Procedure, shortened: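 Measures cytotoxicity alongside the ER-alpha antagonist readout: VM7Luc4E2 cells, charcoal-stripped serum, 0.1 nM 17beta-estradiol final, 22 hr compound incubation at 37C, CellTiter-Fluor fluorescence.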

[9] = qHTS RealTime-Glo MT Cell Viability Assay in HEK293 cells - 24 hour (AID 1224886); note: nearly all actives have a fitted effect of over 50% in size; note: potency is the fitted concentration of half-maximal effect; for activity change, negative = cytotoxicity: top concentration of the series differs between compounds
Procedure, shortened: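 Quantitative high-throughput screen of the Tox21 10K library in HEK293: cells and RealTime-Glo reagents plated together, compound added at 5 h, luminescence monitored through 40 h at 37 C.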

Compound: NNCCc1ccccc1
- Potency [1]: inactive
- Potency [2]: inactive
- Potency [3]: inactive
- Potency [4]: inactive
- Potency [5]: inactive
- Potency [6]: inactive
- Potency [7]: inactive

Compound: Oc1c(Cl)cc(Cl)c(Cl)c1Cc1c(O)c(Cl)cc(Cl)c1Cl
- Potency [1]: inactive
- Potency [2]: inactive
- Potency [3]: inactive
- Potency [4]: inactive
- Potency [5]: inactive
- Potency [6]: inactive

Compound: CNC1(C)C2CCC(C2)C1(C)C (stereo not drawn)
- Potency [2]: inactive
- Potency [3]: inactive
- Potency [4]: inactive
- Potency [5]: inactive
- Potency [6]: inactive
- Potency [8]: inactive

Compound: C=CC(=O)OCCCCCCOC(=O)C=C
- Potency [1]: inactive
- Potency [2]: inactive
- Potency [9]: 43.6 µM (active)
- Potency [5]: inactive
- Potency [6]: inactive

Compound: O=C(Oc1ccccc1)c1ccccc1O
- Potency [1]: inactive
- Potency [2]: inactive
- Potency [3]: inactive
- Potency [9]: inactive
- Potency [4]: inactive
- Potency [5]: inactive
- Potency [6]: inactive
- Potency [7]: inactive
- Potency [8]: inactive

Compound: CCN(CC)C(=S)SSC(=S)N(CC)CC
- Potency [1]: inactive
- Potency [2]: inactive and 56.2 µM (active)
- Potency [3]: 141 nM (active)
- Potency [9]: 195 nM (active) and 100 nM (active) and 13.4 µM (active)
- Potency [4]: 13.8 µM (active) and 18.5 µM (active)
- Potency [6]: inactive
- Potency [8]: inactive

Compound: CCC(C)(C)C(=O)O[C@H]1C[C@@H](C)C=C2C=C[C@H](C)[C@H](CC[C@@H]3C[C@@H](O)CC(=O)O3)[C@H]21
- Potency [1]: inactive
- Potency [2]: inactive
- Potency [5]: inactive
- Potency [7]: inactive

Compound: BrC1CCC(Br)C(Br)CCC(Br)C(Br)CCC1Br (stereo not drawn)
- Potency [1]: inactive
- Potency [2]: inactive
- Potency [9]: inactive
- Potency [4]: inactive
- Potency [5]: inactive
- Potency [6]: inactive
- Potency [7]: inactive
- Potency [8]: inactive

Compound: Cc1ccc(-c2cc(C(F)(F)F)nn2-c2ccc(S(N)(=O)=O)cc2)cc1
- Potency [1]: inactive
- Potency [2]: inactive
- Potency [3]: 48.8 µM (active) and 43.6 µM (active) and inactive
- Potency [4]: 43.5 µM (active) and 30.9 µM (active) and inactive
- Potency [5]: inactive
- Potency [6]: inactive
- Potency [7]: 54.9 µM (active)
- Potency [8]: inactive

Compound: COC(=O)/C=C/c1ccccc1
- Potency [1]: inactive
- Potency [2]: inactive and 34.7 µM (active)
- Potency [3]: inactive
- Potency [9]: inactive
- Potency [4]: inactive
- Potency [6]: inactive
- Potency [7]: inactive

Compound: CC1=C(C=O)C(C)(C)CC=C1
- Potency [1]: inactive
- Potency [2]: inactive
- Potency [3]: inactive
- Potency [9]: inactive
- Potency [4]: inactive
- Potency [5]: inactive
- Potency [6]: inactive
- Potency [7]: inactive
- Potency [8]: inactive

Compound: Cc1c2oc3c(C)ccc(C(=O)N[C@@H]4C(=O)N[C@H](C(C)C)C(=O)N5CCC[C@H]5C(=O)N(C)CC(=O)N(C)[C@@H](C(C)C)C(=O)O[C@@H]4C)c3nc-2c(C(=O)N[C@@H]2C(=O)N[C@H](C(C)C)C(=O)N3CCC[C@H]3C(=O)N(C)CC(=O)N(C)[C@@H](C(C)C)C(=O)O[C@@H]2C)c(N)c1=O (I: T[dV]P[Sar][NMeV] / II: T[dV]P[Sar][NMeV]; ester I:1-I:C, II:1-II:C; linker I:N-II:N via Actinocin(9to1))
- Potency [1]: inactive
- Potency [2]: inactive
- Potency [3]: 8.47 µM (active) and 9.52 µM (active)
- Potency [9]: 16.9 nM (active) and 23.9 nM (active)
- Potency [5]: inactive
- Potency [6]: inactive

Compound: NC(Cc1ccc(Cl)cc1)C(=O)O (stereo not drawn)
- cytotoxicity [1]: -3.58% [at 0.29 µM] (inactive)
- cytotoxicity increase [2]: 5.18% [at 0.29 µM] (inactive)
- activity change, negative = cytotoxic [3]: -3.04% [at 0.29 µM] (inactive)
- activity change, negative = cytotoxicity [4]: 10.3% [at 0.29 µM] (inactive)
- activity change [5]: -4.15% [at 0.29 µM, stronger effect = higher value] (inactive)
- activity change, negative = cytotoxicity [6]: -2.96% [at 0.29 µM] (inactive)
- cytotoxicity increase [7]: -8.44% [at 0.29 µM] (inactive)
- activity change, negative = cytotoxicity [8]: 0.121% [at 0.349 µM] (inactive)

Compound: CC1COc2c(N3CCN(C)CC3)c(F)cc3c(=O)c(C(=O)O)cn1c23 (stereo not drawn)
- Potency [1]: inactive
- Potency [2]: inactive
- Potency [5]: inactive
- Potency [7]: inactive

Compound: CC(C)CCOCc1ccccc1
- Potency [1]: inactive
- Potency [2]: inactive
- Potency [3]: inactive
- Potency [9]: inactive
- Potency [4]: inactive
- Potency [5]: inactive
- Potency [6]: inactive
- Potency [7]: inactive
- Potency [8]: inactive

Compound: CCCOC(=O)c1cc(O)c(O)c(O)c1
- Potency [1]: inactive
- Potency [2]: inactive
- Potency [3]: inactive
- Potency [5]: inactive
- Potency [6]: inactive
